Results as given in PubChem BioAssay AID2685 (National Center for Advancing Translational Sciences (NCATS), 2010).
The whole screen tested about 320,000 compounds, of which about 2,100 (0.66%) were called active. Roughly 53% stayed inconclusive and do not appear here. Calls come from the whole dose curve; as a rule, active = well fitted inhibition curve with a large enough effect in the signal ratio, with a control signal flat (not every such curve was filed as active); inconclusive = small, poorly fitted or top-dose-only effect, or effect the other way, or a change in a side signal; inactive = flat fitted curve, though single readings scatter; the % refers to the signal ratio. The list comes from a sample in which actives are over-represented; it also holds similar structures and randomly drawn compounds.
Potency is the fitted concentration of half-maximal effect.

Test: qHTS Assay for Lipid Storage Modulators in Drosophila S3 Cells;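 for cell number change: cells counted by Cell Tracker Red CMTPX staining in the red channel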; for lipid storage change, negative = inhibition: % is set by controls: 0 for no effect and ±100 for the full control effect
Conditions: BODIPY lipid droplet fluorescence, 18-24 h, cells fed with added oleic acid; cell number change: measured here: cell count max response; series mostly up to 46.1 µM
In short: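 Drosophila S3 cells got compounds at several concentrations plus oleic acid (400 uM solution). Laser-scanning cytometry with 488 nm excitation read lipid droplets at 500-530 nm and cells at 575-640 nm. Percent activity was relative to 20 uM Triacsin C.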
For `CCc1cc(=O)oc2c3c(cc(OCC(=O)NCc4ccncc4)c12)OC(C)(C)CC3`, the Potency was “inactive” and the cell number change was 18.3%. For `CCOC(=O)c1nn(-c2ccc(C)c(C)c2)c(=O)c(C#N)c1C`, the Potency was “inactive” and the cell number change was -19.4%. For `O=[N+]([O-])c1ccc2nc(C(O)C(O)c3nc4ccc([N+](=O)[O-])cc4[nH]3)[nH]c2c1` (stereo unspecified), the Potency was “inactive” and the cell number change was 22.3%. With `CC(C)(C)[C@H]1CCC(=O)N([C@H](CN=[N+]=[N-])Cc2ccccc2)CC1` the Potency was “inactive” and the cell number change was 22%. With `COc1ccc(C(NC(=O)CNC(C)=O)C(=O)Nc2ccc3c(c2)OCCO3)cc1` (stereo unspecified) the Potency was “inactive” and the cell number change was 8.96%. For `Oc1ccc(/C=N/Nc2ccnc3cc(Cl)ccc23)c(O)c1`, the Potency was 29.1 µM (active) and the cell number change was -19.7%. For `C=CCSc1nsc(NC(=O)Nc2ccc(F)cc2)n1`, the Potency was 5.17 µM (active) and the cell number change was -16.2%. For `COc1cc(NC(=O)CCc2nnc3ccc(N4CCN(C)CC4)nn23)cc(OC)c1`, the Potency was “inactive” and the cell number change was -14.7%. For `CC(=O)NC(c1ccc(C(C)C)cc1)c1ccc2cccnc2c1O` (stereo unspecified), the Potency was “inactive”. For `Cc1onc(-c2ccccc2Cl)c1C(=O)NCCCc1ccccc1`, the Potency was “inactive” and the cell number change was -24%. With `O=C(c1ccccc1)c1cccn1CC(=O)N1CCCCCC1` the Potency was “inactive” and the cell number change was 10.2%. For `COc1ccc(-c2cc(C(=O)N3CC4(C)CC3CC(C)(C)C4)no2)cc1OC` (stereo unspecified), the Potency was “inactive” and the cell number change was -3.22%. For `Cn1c(C(=O)NCc2ccccc2)cc2oc3ccccc3c21`, the Potency was “inactive” and the cell number change was 12.4%. For `Cc1cccc(-c2ccc3ncnc(NCc4cc(C)cs4)c3c2)c1`, the Potency was “inactive” and the cell number change was 8.79%. With `CC(NC(=O)c1cccc(N(C)C)c1)c1ccc(-n2ccnc2)cc1` (stereo unspecified) the Potency was “inactive”. With `COc1ccc(CCNC(=O)c2ccc(=O)[nH]c2)cc1OC` the Potency was “inactive” and the cell number change was 10.1%. With `CSc1cccc(NC(=O)N2CCc3ccc(NC(=O)c4ccccn4)cc3C2)c1` the Potency was “inactive” and the cell number change was -11.2%. For `Cc1cc[n+](Cc2ccc([N+](=O)[O-])cc2)cc1`, the Potency was “inactive” and the cell number change was -4.93%. With `COc1ccc(CCNC(=O)C(=O)Nc2nccs2)cc1OC` the Potency was “inactive”. For `Cc1cccn2c(=O)nc(SCC(=O)NCc3ccccc3)nc12`, the cell number change was 26.3% and the lipid storage change, negative = inhibition was 14.2% [at 0.0737 µM] (inactive). With `CCOC(=O)c1ccccc1NC(=O)C1CCCO1` (stereo unspecified) the Potency was “inactive” and the cell number change was 2.7%. With `CC12CCC(=O)C=C1CCC1C2C(=O)CC2(C)C1CCC2(O)C(=O)CO` (stereo unspecified) the Potency was 16.4 µM (active) and the cell number change was -13.5%. In the case of `COC(=O)C1=C(C)NC2=C(C(=O)c3ccccc32)C1c1cccc(OC)c1` (stereo unspecified), the Potency is reported as “inactive” and the cell number change is reported as -11.6%. For `O=C(N1CCCC1)C12CC3CCC(CC(C3)C1)C2`, the Potency was “inactive” and the cell number change was 3.73%. With `CCC1=C(OC(=O)N(CC)CC)N2C(=O)OC(=NCc3ccccc3)[C@]2(C)[C@H]2C1=CC[C@H]1C(=O)N(c3ccccc3)C(=O)[C@H]12` the Potency was “inactive” and the cell number change was 11.7%. In the case of `COc1cc(CN2CCC(Cc3ccccc3)CC2)c([N+](=O)[O-])cc1OC`, the Potency is reported as “inactive” and the cell number change is reported as 21.3%. For `CCOC(=O)c1[nH]c(C)c(C(=O)NC2CCCCCC2)c1C`, the Potency was “inactive” and the cell number change was -7.97%.
